{"source": "PubChem BioAssay (Tox21)", "note": "Inconclusive results are not listed. A structure can be active in one record and inactive in another. Active and inactive are the calls of the source. Calls follow the shape of the dose curve; as a rule, active = well fitted cell-killing curve with a large enough effect in the repeat runs; inconclusive = weak or mixed curves, or effect the other way; inactive = flat fitted curve, though single readings scatter. % is scaled to controls: 0 for no effect and ±100 for the full control effect; potency is read from the fitted curve at half-maximal effect."}
{"experiment": "qHTS assay to identify small molecule antagonists of the retinoid acid receptor (RAR) signaling pathway - cell viability counter screen (AID 1159551); also: nearly all actives have a fitted effect of over 35% in size", "settings": "C3RL4 cells viability, ATP luminescence (CellTiter-Glo), 6 h; series mostly up to 92.4 µM; activity change, negative = cytotoxicity: at the top concentration", "source_text": "U.S. Tox21 Program National Center for Advancing Translational Sciences [NCATS] NIH Chemical Genomics Center [NCGC] U.S. Environmental Protection Agency [EPA] National Institutes of Environmental Health Sciences [NIEHS] National Toxicology Program [NTP] U.S. Food and Drug Administration [FDA] Tox21 Assay Overview: All-trans Retinoic acid (atRA) is the potent natural metabolite of retinol and plays an important role in normal embryonic development and maintenance of cellular phenotype in adult animals. atRA is the activating ligand for the retinoic acid receptors (RARs) which form heterodimers with retinoid X receptors (RXRs) on the retinoic acid response element (RARE). Through activation of the RAR/RXRs nuclear receptors, atRA regulates the transcription of a large number of protein-coding genes and regulatory RNAs. Intracellular levels of atRA are controlled by the retinol signaling pathway (RSP) that regulates the biosynthesis and catabolism of atRA to maintain physiological levels. Chemicals that interfere with the RSP can cause abnormal intracellular levels of atRA and therefore are potential developmental toxicants. To assess compounds for the potential adverse effect on embryonic development through interfering with retinol signaling, a cell-based RARE luciferase reporter gene assay was used. C3RL4 cell line (OARSA/CFSAN/FDA, Laurel, MD) was used to screen Tox21 10K compound library for identifying inhibitors of the RSP. Also cytotoxicity was assessed by determining the viability of cells based on the quantitation of ATP.\nTox21 Assay Protocol Summary: C3RL4 cells were seeded at 1,000/well in 4 uL of assay medium into white solid 1,536-well tissue culture plates (Greiner Bio-One North America Inc. Monroe, NC) using a Multidrop Combi (Thermo Scientific, Waltham, MA) dispenser. After incubation at 37 C and 5% CO2 for an overnight, 23 nL of compounds dissolved in DMSO, positive control or DMSO only were transferred by a Pintool station (Kalypsys, San Diego, CA). One ul of 1 uM (final concentration) of Retinol was added right after the compound addition by using a Flying Reagent Dispenser (FRD) (Aurora Discovery, San Diego, CA). After 6 hr incubation at 37 C and 5% CO2, 5 uL of CellTiter-Glo reagent (Promega Corporation, Madison, WI) was added to each assay plate using an FRD. Luminescence was quantified on a ViewLux plate reader (PerkinElmer, Waltham, MA) after 30 min incubation at room temperature."}
{"smiles": "CC1(C)[C@@H](O)CC[C@]2(C)[C@H]3C(=O)C=C4[C@@H]5C[C@@](C)(C(=O)O)CC[C@]5(C)CC[C@@]4(C)[C@]3(C)CC[C@@H]12", "activity change, negative = cytotoxicity": "-4.98% (inactive)"}
{"smiles": "Oc1cc(Cl)cc(Cl)c1Cl", "activity change, negative = cytotoxicity": "-8.53% (inactive)"}
{"smiles": "CCOC(=O)NNc1ccc(N(CC)CC(C)O)nn1", "note": "(stereo not given)", "activity change, negative = cytotoxicity": "-0.0739% [at 42.5 µM] (inactive)"}
{"smiles": "CCN1C(=O)c2ccccc2C1Nc1ccc(OCCN2CCCCC2)cc1", "note": "(stereo not given)", "activity change, negative = cytotoxicity": "1.82% [at 42.5 µM] (inactive)"}
{"smiles": "CC(C)(C)NSc1nc2ccccc2s1", "activity change, negative = cytotoxicity": "-0.577% (inactive)"}
{"smiles": "O=C(O)c1ccc2cc(C(=O)O)ccc2c1", "activity change, negative = cytotoxicity": "0.664% (inactive)"}
{"smiles": "Cc1c2ccccc2c(C)c2c1ccc1ccccc12", "Potency": "inactive"}
{"smiles": "CCCCNS(=O)(=O)c1ccc(C)cc1", "activity change, negative = cytotoxicity": "-1.26% (inactive)"}
{"smiles": "CCCCCCCCCCCCCC[N+](C)(C)C", "Potency": "61.1 µM (active) and inactive"}
{"smiles": "FC(F)(F)c1cccc(Cl)c1", "activity change, negative = cytotoxicity": "-0.85% (inactive)"}
{"smiles": "C[Si](Cl)(c1ccccc1)c1ccccc1", "activity change, negative = cytotoxicity": "-4.2% (inactive)"}
{"smiles": "C1CCC(SSC2CCCCC2)CC1", "activity change, negative = cytotoxicity": "2.78% (inactive)"}
{"smiles": "O=C(O)c1cc(-c2ccc(F)cc2F)ccc1O", "activity change, negative = cytotoxicity": "-0.447% [at 42.5 µM] (inactive)"}
{"smiles": "O=C(c1ccc(O)c(O)c1)c1ccc(O)cc1O", "activity change, negative = cytotoxicity": "7.63% (inactive)"}
{"smiles": "CCC(C)(CCC(C)C)C(=O)[O][Sn]([CH3])([CH3])[O]C(=O)C(C)(CC)CCC(C)C", "note": "(stereo not given)", "activity change, negative = cytotoxicity": "-0.731% (inactive)"}
{"smiles": "Cc1ccc(C)cc1", "activity change, negative = cytotoxicity": "-1.55% (inactive)"}
{"smiles": "O=C1CCc2ccc(OCCCCN3CCN(c4cccc(Cl)c4Cl)CC3)cc2N1", "activity change, negative = cytotoxicity": "-13.5% [at 42.5 µM] (inactive)"}
{"smiles": "O[C@@H]([C@H](O)[C@H](O)CBr)[C@H](O)CBr", "activity change, negative = cytotoxicity": "-2.46% (inactive)"}
{"smiles": "NC[C@H]1O[C@H](O[C@H]2[C@H](O[C@@H]3O[C@H](CO)[C@@H](O)[C@H]3O)C(O)[C@H](N)C[C@@H]2N)[C@H](N)[C@@H](O)[C@@H]1O", "note": "(stereo not given in full)", "activity change, negative = cytotoxicity": "-0.449% [at 8.39 µM] (inactive)"}
{"smiles": "CC(CO)Oc1ccccc1", "note": "(stereo not given)", "activity change, negative = cytotoxicity": "0.245% (inactive)"}
{"smiles": "CCCCC(CC)COC(=O)CCCCC(=O)OCc1ccccc1", "note": "(stereo not given)", "activity change, negative = cytotoxicity": "-0.8% (inactive)"}
{"smiles": "O=C1CCCCCCCCCCCCCCCO1", "activity change, negative = cytotoxicity": "1.88% (inactive)"}
{"smiles": "COc1ccc(NC(=O)CC(C)=O)cc1", "activity change, negative = cytotoxicity": "-0.491% (inactive)"}
{"smiles": "CC(C)=CCNc1ncnc2c1ncn2[C@@H]1O[C@H](CO)[C@@H](O)[C@H]1O", "Potency": "13.3 µM (active)"}
{"smiles": "c1ccc(SSc2ccccc2)cc1", "activity change, negative = cytotoxicity": "-8.69% (inactive)"}
{"smiles": "OC1CCC(C2CCCCC2)CC1", "note": "(stereo not given)", "activity change, negative = cytotoxicity": "-4.7% (inactive)"}
{"smiles": "CCCCCC(C)OC(=O)COc1ccc(Cl)c2cccnc12", "note": "(stereo not given)", "activity change, negative = cytotoxicity": "-8.18% (inactive)"}
{"smiles": "[Cl][Pt-2]([Cl])([Cl])[Cl]", "activity change, negative = cytotoxicity": "-5.13% (inactive)"}
{"smiles": "CC(C)Cn1cnc2c(N)nc3ccccc3c21", "activity change, negative = cytotoxicity": "-0.222% [at 19 µM] (inactive)"}
{"smiles": "CNC(=O)c1ccccc1Sc1ccc2c(/C=C/c3ccccn3)n[nH]c2c1", "activity change, negative = cytotoxicity": "-6.15% [at 42.5 µM] (inactive)"}
{"smiles": "CC/C=C\\CCCCCO", "activity change, negative = cytotoxicity": "-0.312% (inactive)"}
{"smiles": "Cc1c(N)cccc1C(F)(F)F", "activity change, negative = cytotoxicity": "0.684% [at 42.5 µM] (inactive)"}
{"smiles": "CC(C)(C)c1ccc(C(O)CCCN2CCC(C(O)(c3ccccc3)c3ccccc3)CC2)cc1", "note": "(stereo not given)", "activity change, negative = cytotoxicity": "3.53% [at 42.5 µM] (inactive)"}
{"smiles": "CCn1c2ccccc2c2cc([N+](=O)[O-])ccc21", "activity change, negative = cytotoxicity": "-1.7% (inactive)"}
{"smiles": "CCC(CC)C(C)CCOC(C)=O", "note": "(stereo not given)", "activity change, negative = cytotoxicity": "0.673% (inactive)"}
{"smiles": "C[C@H]1NCc2cc(-c3ccc4c(=O)c(C(=O)O)cn(C5CC5)c4c3OC(F)F)ccc21", "activity change, negative = cytotoxicity": "0.739% [at 19 µM] (inactive)"}
{"smiles": "Cl[Si](Cl)(c1ccccc1)c1ccccc1", "activity change, negative = cytotoxicity": "1.52% (inactive)"}
{"smiles": "CCCCCCCCCCC[C@@H](C[C@@H]1OC(=O)[C@H]1CCCCCC)OC(=O)[C@H](CC(C)C)NC=O", "activity change, negative = cytotoxicity": "0.198% [at 42.5 µM] (inactive)"}
{"smiles": "S=C([S-])NCCNC(=S)[S-].S=C([S-])NCCNC(=S)[S-].[Mn+2].[Zn+2]", "activity change, negative = cytotoxicity": "-1.88% [at 42.5 µM] (inactive)"}
{"smiles": "COc1cccc(OC)c1C(=O)O", "activity change, negative = cytotoxicity": "5.32% (inactive)"}
